Records with an inconclusive call do not appear. The source made the active and inactive calls. The call rests on the fitted dose curve; in most records, active means well fitted curve in the direction sought with a large enough effect; inconclusive means small, poorly fitted or top-dose-only effect, or another doubt; inactive means no such curve, though single readings can be large; an effect the other way counts as inactive or inconclusive.
Assays:
CRL-7250 = normal cell line; experiment: Cytotoxic Profiling of Annotated Libraries Using Quantitative High-Throughput Screening (AID 1296008); details: Five cell lines viability, CellTiter-Glo ATP luminescence, 48-72 h; max response: stronger effect = lower value; further: nearly all actives have a fitted effect of over 60% in size; on max response: on the % scale 0 is the no-effect control and ±100 the full control effect
How it was run: (§1)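 Compounds were pin-transferred onto cells and incubated 48 or 72 hr at 37 degree Celsius, 95% humidity. CellTiter-Glo was added, plates sat 10 min at room temperature, then ATP-coupled luminescence was imaged as the viability read-out.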

HEK293 = experiment: as above; details: Five cell lines viability, CellTiter-Glo ATP luminescence, 48-72 h; max response: stronger effect = lower value
How it was run: as §1

HaCat [1] = experiment: as above; details: Five cell lines viability, CellTiter-Glo ATP luminescence, 48-72 h; max response: stronger effect = lower value
How it was run: as §1

KB-3-1 = experiment: as above; details: Five cell lines viability, CellTiter-Glo ATP luminescence, 48-72 h; max response: stronger effect = lower value
How it was run: as §1

NIH3T3 = experiment: as above; details: Five cell lines viability, CellTiter-Glo ATP luminescence, 48-72 h; max response: stronger effect = lower value
How it was run: as §1

HACAT [2] = experiment: qHTS assay to identify novel small-molecules to repurpose for Merkel cell carcinoma treatment (AID 1296009); details: MCC and control cell lines, CellTiter-Glo viability, 72 h; at 44.8 µM (top of the series) unless noted; further: nearly all actives have a fitted effect of over 60% in size
How it was run: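 Viability readout: ATP luminescence (CellTiter-Glo) after 72 hr drug exposure at 37 degree celsius. Dose-response format was 8 points for NPC and 11 points for MIPE; data normalized to in-plate controls.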

C33A = experiment: Primary qHTS to identify gynecologic anti-cancer compounds using libraries of approved drugs and bioactive compounds (AID 1345084); details: Gynecologic cancer cell panel viability, ATPlite luminescence, 48 h; series mostly up to 57.5 µM; further: on the % scale 0 is the no-effect control and ±100 the full control effect; nearly all actives have a fitted effect of over 55% in size
How it was run: (§2)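 Cells, 1,000 per well, were allowed to settle for 16 h at 37 C before compound addition. Five concentrations were tested for 48 h, and viability was read by ATPlite luminescence after 15 min at room temperature.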

CAOV3 = experiment: as above; details: Gynecologic cancer cell panel viability, ATPlite luminescence, 48 h; series mostly up to 57.5 µM
How it was run: as §2

CASKI = experiment: as above; details: Gynecologic cancer cell panel viability, ATPlite luminescence, 48 h; series mostly up to 57.5 µM
How it was run: as §2

Es-2 = experiment: as above; details: Gynecologic cancer cell panel viability, ATPlite luminescence, 48 h; series mostly up to 57.5 µM
How it was run: as §2

HeLa = experiment: as above; details: Gynecologic cancer cell panel viability, ATPlite luminescence, 48 h; series mostly up to 57.5 µM
How it was run: as §2

Hek293T = experiment: as above; details: Gynecologic cancer cell panel viability, ATPlite luminescence, 48 h, control line for the selectivity index; series mostly up to 57.5 µM
How it was run: as §2

JEG-3 = experiment: as above; details: Gynecologic cancer cell panel viability, ATPlite luminescence, 48 h; series mostly up to 57.5 µM
How it was run: as §2

OV90 = experiment: as above; details: Gynecologic cancer cell panel viability, ATPlite luminescence, 48 h; series mostly up to 57.5 µM
How it was run: as §2

PA-1 = experiment: as above; details: Gynecologic cancer cell panel viability, ATPlite luminescence, 48 h; series mostly up to 57.5 µM
How it was run: as §2

COc1cncc(C#Cc2ccccn2)c1
inactive: max response (CRL-7250) 4.39% | max response (HEK293) 2.17% | outcome (HaCat [1]) | max response (KB-3-1) -1.99% | max response (NIH3T3) -3.14% | outcome (HACAT [2]) | Potency (C33A) | Potency (CAOV3) | outcome (CASKI) | Potency (Es-2) | Potency (HeLa) | Potency (Hek293T) | Potency (JEG-3) | Potency (OV90) | Potency (PA-1)

CC(CC12CCCN1C(=O)C1CCCN1C2=O)OC(N)=O (stereo not given)
inactive: outcome (CRL-7250) | max response (HEK293) 2.01% | outcome (HaCat [1]) | max response (KB-3-1) 4.48% | max response (NIH3T3) 4.31% | outcome (HACAT [2]) | Potency (C33A) | Potency (CAOV3) | outcome (CASKI) | Potency (Es-2) | Potency (HeLa) | Potency (Hek293T) | Potency (JEG-3) | Potency (OV90) | Potency (PA-1)

CC1(C)CCC[C@]2(C)C1CC=C(CO)[C@H]2CC/C(=C/CO)CO (stereo not given in full)
inactive: max response (CRL-7250) -11.4% | max response (HEK293) -9.82% | outcome (HaCat [1]) | max response (KB-3-1) -0.734% | max response (NIH3T3) 1.71% | outcome (HACAT [2]) | Potency (C33A) | Potency (CAOV3) | outcome (CASKI) | Potency (Es-2) | Potency (HeLa) | Potency (Hek293T) | Potency (JEG-3) | Potency (OV90) | Potency (PA-1)

CC1(C)C(=O)CCC2(C)C1C(O)C=C1COC(=O)C12O (stereo not given)
inactive: max response (CRL-7250) -15.2% | max response (HEK293) -3.58% | outcome (HaCat [1]) | max response (KB-3-1) 7.63% | max response (NIH3T3) -3.93% | outcome (HACAT [2]) | Potency (C33A) | Potency (CAOV3) | outcome (CASKI) | Potency (Es-2) | Potency (HeLa) | Potency (Hek293T) | Potency (JEG-3) | Potency (OV90) | Potency (PA-1)

C/C=C(\C)C(=O)OC[C@H]1O[C@@H](O[C@H]2[C@@H](O[C@H]3O[C@H](CO)[C@@H](O)[C@H](O)[C@H]3O[C@@H]3O[C@H](CO)[C@@H](O)[C@H](O)[C@H]3O)O[C@H](COC(=O)/C(C)=C/C)[C@@H](O)[C@@H]2O)[C@H](O)[C@@H](O)[C@@H]1O
inactive: outcome (CRL-7250) | max response (HEK293) -5.43% | outcome (HaCat [1]) | max response (KB-3-1) -3.26% | max response (NIH3T3) 3.7% | outcome (HACAT [2]) inactive [at 9.27 µM] | activity change, negative = cytotoxicity (C33A) 7.95% [at 11.6 µM] | activity change, negative = cytotoxicity (CAOV3) 13.6% [at 11.6 µM] | activity change, negative = cytotoxicity (CASKI) -6.51% [at 11.6 µM] | activity change, negative = cytotoxicity (Es-2) -0.184% [at 11.6 µM] | activity change, negative = cytotoxicity (HeLa) -3.59% [at 11.6 µM] | activity change, negative = cytotoxicity (Hek293T) 2.97% [at 11.6 µM] | activity change, negative = cytotoxicity (JEG-3) -0.345% [at 11.6 µM] | activity change, negative = cytotoxicity (OV90) 4.16% [at 11.6 µM] | activity change, negative = cytotoxicity (PA-1) 4.96% [at 11.6 µM]

CC(C)(O)[C@@H]1CC[C@]2(CO)[C@@H](O)CC[C@](C)(O)[C@H]2[C@@H]1O[C@@H]1O[C@H](CO)[C@@H](O)[C@H](O)[C@H]1O
inactive: max response (CRL-7250) 1.76% | max response (HEK293) 1.77% | outcome (HaCat [1]) | max response (KB-3-1) 8.79% | max response (NIH3T3) 0.484% | outcome (HACAT [2]) inactive [at 17.4 µM] | Potency (C33A) | Potency (CAOV3) | outcome (CASKI) | Potency (Es-2) | Potency (HeLa) | Potency (Hek293T) | Potency (JEG-3) | Potency (OV90) | Potency (PA-1)

O=C1OC(c2ccc(O)cc2)C(O)=C1Cc1ccccc1 (stereo not given)
inactive: max response (CRL-7250) 3.91% | max response (HEK293) 0.741% | outcome (HaCat [1]) | outcome (KB-3-1) | max response (NIH3T3) 4.9% | outcome (HACAT [2]) | Potency (C33A) | Potency (CAOV3) | outcome (CASKI) | Potency (Es-2) | Potency (HeLa) | Potency (Hek293T) | Potency (JEG-3) | Potency (OV90) | Potency (PA-1)

COC(=O)C(CC1(OC(=O)C(C)C)c2ccccc2N2C(=O)C(C)(C)N(O)C21)n1cnc2ccccc2c1=O (stereo not given)
inactive: max response (CRL-7250) -11.1% | max response (HEK293) -9.23% | outcome (HaCat [1]) | max response (KB-3-1) 5.72% | max response (NIH3T3) -14.6% | outcome (HACAT [2]) inactive [at 17.4 µM] | Potency (C33A) | Potency (CAOV3) | outcome (CASKI) | Potency (Es-2) | Potency (HeLa) | Potency (Hek293T) | Potency (JEG-3) | Potency (OV90) | Potency (PA-1)

C[C@@H]1CC[C@]2(C(=O)O[C@@H]3O[C@H](CO[C@@H]4O[C@H](CO)[C@@H](O[C@@H]5O[C@@H](C)[C@H](O)[C@@H](O)[C@H]5O)[C@H](O)[C@H]4O)[C@@H](O)[C@H](O)[C@H]3O)CC[C@]3(C)C(=CCC4[C@@]5(C)C[C@@H](O)[C@H](O)[C@@](C)(CO)C5CC[C@]43C)C2[C@H]1C (stereo not given in full)
inactive: max response (CRL-7250) -0.89% | max response (HEK293) -0.975% | outcome (HaCat [1]) | max response (KB-3-1) 3.97% | max response (NIH3T3) 1.43% | outcome (HACAT [2]) inactive [at 9.27 µM] | activity change, negative = cytotoxicity (C33A) -0.2% [at 11.6 µM] | activity change, negative = cytotoxicity (CAOV3) -4.15% [at 11.6 µM] | activity change, negative = cytotoxicity (CASKI) 20.3% [at 11.6 µM] | activity change, negative = cytotoxicity (Es-2) -3.91% [at 11.6 µM] | activity change, negative = cytotoxicity (HeLa) 11% [at 11.6 µM] | activity change, negative = cytotoxicity (Hek293T) -0.706% [at 11.6 µM] | activity change, negative = cytotoxicity (JEG-3) 0.915% [at 11.6 µM] | activity change, negative = cytotoxicity (OV90) -1.43% [at 11.6 µM] | activity change, negative = cytotoxicity (PA-1) 6.43% [at 11.6 µM]

COCCN1CCC(C(=O)NO)(S(=O)(=O)c2ccc(Oc3ccc(OC(F)(F)F)cc3)cc2)CC1
inactive: max response (CRL-7250) -0.582% | max response (HEK293) -3.44% | outcome (HaCat [1]) | outcome (KB-3-1) | outcome (NIH3T3) | outcome (HACAT [2]) | Potency (C33A) | Potency (CAOV3) | outcome (CASKI) | Potency (Es-2) | Potency (HeLa) | Potency (Hek293T) | Potency (JEG-3) | Potency (OV90) | Potency (PA-1)

O=C(Cn1c2ccccc2c2nc3n(c(=O)c21)CCS3)N1CCCC1
inactive: outcome (CRL-7250) | max response (HEK293) -15.3% | outcome (HaCat [1]) | outcome (KB-3-1) | max response (NIH3T3) 1.74% | outcome (HACAT [2]) | Potency (C33A) | Potency (CAOV3) | outcome (CASKI) | Potency (Es-2) | Potency (HeLa) | Potency (Hek293T) | Potency (JEG-3) | Potency (OV90) | Potency (PA-1)
